Holding throughout (format): functional
Experiment [1] deals with Solute carrier family 2, facilitated glucose transporter member 1 (Homo sapiens) (UniProt P11166). As to the kind of experiment: ST_JUDE_LEISH: Cytotoxicity at 2uM final concentration against transgenic Leishmania Mexicana promastigotes LmGLUT1 that are glucose transport deficient and complemented with the human glucose transporter GLUT1. Activity is measured by DNA content using SYBR green in vitro.

Experiment [2] deals with Hexose transporter 1 (Plasmodium falciparum) (UniProt O97467). In words: ST_JUDE_LEISH: Cytotoxicity at 2uM final concentration against transgenic Leishmania Mexicana promastigotes LmPfHT that are glucose transport deficient and complemented with the Plasmodium falciparum hexose transporter. Activity is measured by DNA content using SYBR green in vitro.
The target in experiment [3] is Glucose transporter (Leishmania mexicana) (UniProt O61059). As to the kind of experiment: ST_JUDE_LEISH: Cytotoxicity at 2uM final concentration against transgenic Leishmania Mexicana promastigotes LmGT2 that are glucose transport deficient and complemented with the L. Mexicana glucose transporter 2. Activity is measured by DNA content using SYBR green in vitro.

Solute carrier family 2, facilitated glucose transporter member 1 (Homo sapiens), sequence (P11166 whole entry): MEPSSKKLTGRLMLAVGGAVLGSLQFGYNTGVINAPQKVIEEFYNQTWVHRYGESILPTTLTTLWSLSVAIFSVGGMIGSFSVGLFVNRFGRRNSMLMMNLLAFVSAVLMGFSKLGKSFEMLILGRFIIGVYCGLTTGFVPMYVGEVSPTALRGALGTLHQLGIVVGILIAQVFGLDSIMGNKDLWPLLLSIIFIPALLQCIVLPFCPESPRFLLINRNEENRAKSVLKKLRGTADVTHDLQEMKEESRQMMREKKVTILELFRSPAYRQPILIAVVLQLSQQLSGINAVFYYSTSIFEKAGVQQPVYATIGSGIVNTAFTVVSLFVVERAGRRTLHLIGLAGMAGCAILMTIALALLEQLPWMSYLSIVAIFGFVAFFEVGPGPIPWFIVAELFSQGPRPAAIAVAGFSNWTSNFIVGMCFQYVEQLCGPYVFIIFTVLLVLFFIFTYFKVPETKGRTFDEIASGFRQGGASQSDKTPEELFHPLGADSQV

On to `CCOc1cc(N)c2nc3ccc([N+](=O)[O-])cc3cc2c1`, for which the inhibition came to 16.1% in experiment [1], 20.1% in experiment [2] and 6.39% in experiment [3].

As for `Cc1nn(-c2ccccc2)nc1C(=O)N(Cc1ccc(-c2ccc(CNCCc3ccc(S(C)(=O)=O)cc3)cn2)cc1)C1CC1`, the inhibition amounted to 3.23% in experiment [1], 3.85% in experiment [2] and 2.91% in experiment [3].

With `O=C(NCCCCCN1CCC(c2c[nH]c3ccccc23)C1)Nc1ccc(Cl)c(Cl)c1` (stereo not given), the inhibition in experiment [1] came to 3.7%; in experiment [2] it was 3.21%; in experiment [3], 2.22%.

On to `COc1ccc2c(c1)Sc1ccccc1C(N1CCN(CCO)CC1)C2` (stereo not given), for which the inhibition was 1.57% in experiment [1], 2.05% in experiment [2] and 2.69% in experiment [3].

On to `COc1ccccc1C1CN(Cc2coc3ccccc3c2=O)Cc2ccccc2O1` (stereo not given), for which the inhibition in experiment [1] is 0.38%; in experiment [2], 0.56%; in experiment [3], 0.45%.

Consider `O=C(Nc1ccc(F)cc1F)NC1CCN(c2ccnc3cc(Cl)ccc23)C1` (stereo not given), for which the inhibition in experiment [1] was determined as 6.88%; in experiment [2], 7.63%; in experiment [3], 6.34%.

In the case of `CCC(=O)Nc1ccc(Nc2nc(C)cc(N3CCCC3)n2)cc1`, the values for the inhibition in experiment [1], in experiment [2] and in experiment [3] were 3.46%, 12.4% and 2.39%, respectively.

As to `CCC1N=C(N)N=C(N)N1OCc1cccc2ccccc12` (stereo not given), the inhibition in experiment [1] worked out at 1.74%; in experiment [2], 0.62%; in experiment [3], 1.16%.

With `C[C@H]1CN(Cc2cccc(-c3cc(CNC(=O)c4cccc(C(=O)c5ccc(Cl)c(Cl)c5)c4)ccc3F)c2)CCN1`, the inhibition in experiment [1] was found to be 1.24%; in experiment [2], 2.34%; in experiment [3], 1.43%.

In the case of `COc1cc(C(=O)NC2CCN(Cc3ccccc3)CC2)ccc1-c1nc2cc(Cl)c(C)cc2[nH]1`, the inhibition is 10.1% in experiment [1], 9.26% in experiment [2] and 5.5% in experiment [3].

For the compound `C#CC[C@@H](NC(N)=O)C(=O)O`, the inhibition was -0.51% in experiment [1], 1% in experiment [2] and 0.41% in experiment [3].

On to `CN(C)C1CCN(Cc2ccc(N3CCN(Cc4cccc5[nH]ccc45)CC3)nc2)CC1`, for which the inhibition in experiment [1] was 2.41%; in experiment [2], 1.46%; in experiment [3] it was 2.99%.

Regarding `CO/C(=C\C=C\c1cc2cc(Cl)c(Cl)cc2[nH]1)C(=O)NC1CCN(CCNc2ccccc2)CC1`, the inhibition in experiment [1] was -1.91%; in experiment [2], -1.2%; in experiment [3] it was 0.08%.

On to `CCc1cn2c3c(cc(C(=O)N[C@@H](Cc4ccccc4)[C@H](O)CNCCOC)cc13)N(C)S(=O)(=O)CC2`, for which the values for the inhibition in experiment [1], in experiment [2] and in experiment [3] were 5.11%, 2.43% and 3.91%, respectively.

Take `COc1ccc2nccc([C@@H](O)CN3CCC(NC(=O)/C=C/c4cc([N+](=O)[O-])ccc4OC)CC3)c2c1`: the inhibition in experiment [1] was 1.12%; in experiment [2], 0.92%; in experiment [3], 0.53%.

As for `CCNC(C)(C)CN(Cc1ccc(-c2ccc(C(F)(F)F)cc2)cc1)C(=O)Cn1c(SCc2ccc(F)cc2)nc(=O)c2c1CCC2`, the inhibition worked out at 8.5% in experiment [1], 5.99% in experiment [2] and 5.46% in experiment [3].

With `O=C(Nc1ccc(-c2nc3ccccc3[nH]2)cc1)c1ccc(S(=O)(=O)N2CCc3ccccc32)cc1`, the inhibition was 2.92% in experiment [1], 0.13% in experiment [2] and 3.39% in experiment [3].

For the compound `Cc1nc(C)c(-c2ccc(Oc3cccc(OC(F)(F)F)c3)cc2)c(O)c1Cl`, the inhibition in experiment [1] worked out at 2.22%; in experiment [2], 2.75%; in experiment [3], 2.84%.

With `CC(CN(C)C)C(=O)Nc1ccc(-c2ccc(-c3nc4cc(C(F)(F)F)ccc4[nH]3)cc2)cc1` (stereo not given), the inhibition in experiment [1] came to 12.9%; in experiment [2], 11.6%; in experiment [3] it was 9.66%.

Turning to `Cc1cc(C)n(Cc2ccc(C(=O)NCC3CCCCC3)cc2)n1`, the inhibition in experiment [1] was 4.03%; in experiment [2] it was 2.07%; in experiment [3], 2.61%.

In the case of `C#CCN(Cc1cc2c(=O)[nH]c(N)nc2cc1C)c1ccc(C(=O)N[C@@H](CCC(=O)O)C(=O)O)cc1`, the figures for the inhibition in experiment [1], in experiment [2] and in experiment [3] were 6.81%, 0.4% and 8.07%, respectively.

As to `COC(=O)c1ccc(CCC(C)NCC(O)c2cccc(C(F)(F)F)c2)cc1` (stereo not given), the inhibition in experiment [1] amounted to 0.8%; in experiment [2], 0.12%; in experiment [3], 3.23%.

As for `O=C(NC1CCCCC1)N(Cc1ccc(-c2ccc(CNC3CCCC3)cc2)cc1)C1CCN(Cc2ccccc2)CC1`, the inhibition in experiment [1] amounted to 1.76%; in experiment [2] it was 3.96%; in experiment [3] it was 5.15%.

`COc1ccc(OC)c2c1CC1NCC2c2c(OC)ccc(OC)c21` (stereo not given): the values for the inhibition in experiment [1], in experiment [2] and in experiment [3] were 2.86%, 2.69% and 0.54%, respectively.

`Cc1nc2ccc3nc(NC(=O)c4ccno4)sc3c2s1`: the inhibition was 1.74% in experiment [1], 1.13% in experiment [2] and -1.31% in experiment [3].

Take `Cc1cc(O)c(-c2ccc(Oc3ccc(F)cc3)cc2)c(C)n1`: the inhibition in experiment [1] is 0.78%; in experiment [2], -0.19%; in experiment [3], -3.08%.

Regarding `O=C(Nc1ccc(Oc2ccccc2)cc1)N1CCC(CCN2CCC(c3c[nH]c4ccccc34)CC2)CC1`, the inhibition in experiment [1] was 4.42%; in experiment [2], 2.98%; in experiment [3], 5.21%.

Regarding `Cc1[nH]cnc1CSCCN/C(=N\C#N)NCCCCCCCCN/C(=N/C#N)NCCSCc1nc[nH]c1C`, the inhibition in experiment [1] was 2.45%; in experiment [2], 2.15%; in experiment [3], 2.98%.

Take `c1cncc(-c2cccc(CNc3nccc(Nc4ccc(OCCN5CCOCC5)cc4)n3)c2)c1`: the figures for the inhibition in experiment [1], in experiment [2] and in experiment [3] were 0.48%, 1% and 0.07%, respectively.

`CCN1CCCC1CNC(=O)c1cc2c(-c3ccc(Cl)cc3)nn(C)c2s1` (stereo not given): the inhibition came out at 2.89% in experiment [1], 5.39% in experiment [2] and 2.6% in experiment [3].

On to `Cc1ccc(CNC(=O)[C@H](Cc2ccccc2)Nc2cc(C)nc(Nc3ccccc3)n2)cc1`, for which the inhibition is 7.2% in experiment [1], 6.84% in experiment [2] and 4.59% in experiment [3].

Consider `N#Cc1cccc(-c2cnc(N)c(-c3nc4cc(S(N)(=O)=O)ccc4[nH]3)c2)c1`, for which the inhibition in experiment [1] came to 1.03%; in experiment [2], 1.38%; in experiment [3] it was 2.21%.

For `Cc1nc(N/C=C/c2ccc(O)cc2)cc(N2CCCC2)n1`, the inhibition in experiment [1] worked out at 8.44%; in experiment [2], 6.81%; in experiment [3], 7.13%.

Turning to `COc1ccc(OCCCCON2C(=N)N=C(N)NC2(C)C)cc1`, the inhibition in experiment [1] stood at 3.18%; in experiment [2], 1.29%; in experiment [3], 2.18%.

For the compound `Clc1ccc2c(NN=Cc3cccs3)ccnc2c1`, the inhibition in experiment [1] stood at 1.34%; in experiment [2] it was 1.3%; in experiment [3], 2.8%.

What is called inhibition is the change of the read-out against control, counted positive when it falls.

(Values after ChEMBL document CHEMBL3433997, “St. Jude Leishmania screening dataset” (2016).)
